Assay outcomes: PubChem BioAssay, several laboratories
Sampled rows, rich in hits. Any-hit rate of the full collection: about 4%.
Rv3671c protease: inhibits the M. tuberculosis serine protease Rv3671c | inhibition, % at 5.96 µM | hit rate 0.048% among 320,000 | AID 2606; in the data active = inhibition above about 38%;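 also: extracellular domain of Rv3671c used as enzyme; 0% = enzyme with DMSO and 100% = no enzyme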
GDH-TPI inh: GDH-TPI coupled enzyme inhibition counter-screen. GDH-TPI coupled enzyme counterscreen, NADH absorbance. hit rate 1.2% among 360,000. inhibition, % at 4.8 µM; in the data active = inhibition above about 30%;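 also: 0% = DMSO wells and 100% = wells lacking the enzyme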
FBA Mtb inh: Mtb fructose-bisphosphate aldolase inhibition; inhibition, % at 1 µM; hit rate 2.3% among 360,000; P9WQA3; purified M. tuberculosis FBA, fluorescence read-out; in the data active = inhibition above about 27%;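 also: 0% = vehicle and 100% = reference inhibitor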
UGM FP inh: blocks M. tuberculosis UGM enzyme. P9WIQ1. purified UGM, fluorescence polarization probe displacement. inhibition, % at 10 µM. hit rate 0.06% among 320,000. AID 504406; in the data active = inhibition above about 10%, passing the limit was not always enough
RecA intein inh: Mtb RecA intein splicing inhibition; cell-free RecA intein splicing, fluorescence; inhibition, % (no concentration beside the values); hit rate 0.75% among 290,000; AID 2221; in the data active = inhibition above about 30%;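 also: 0% = vehicle wells and 100% = reference inhibitor control wells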
Target sequence (P9WHJ3 whole entry, looked up): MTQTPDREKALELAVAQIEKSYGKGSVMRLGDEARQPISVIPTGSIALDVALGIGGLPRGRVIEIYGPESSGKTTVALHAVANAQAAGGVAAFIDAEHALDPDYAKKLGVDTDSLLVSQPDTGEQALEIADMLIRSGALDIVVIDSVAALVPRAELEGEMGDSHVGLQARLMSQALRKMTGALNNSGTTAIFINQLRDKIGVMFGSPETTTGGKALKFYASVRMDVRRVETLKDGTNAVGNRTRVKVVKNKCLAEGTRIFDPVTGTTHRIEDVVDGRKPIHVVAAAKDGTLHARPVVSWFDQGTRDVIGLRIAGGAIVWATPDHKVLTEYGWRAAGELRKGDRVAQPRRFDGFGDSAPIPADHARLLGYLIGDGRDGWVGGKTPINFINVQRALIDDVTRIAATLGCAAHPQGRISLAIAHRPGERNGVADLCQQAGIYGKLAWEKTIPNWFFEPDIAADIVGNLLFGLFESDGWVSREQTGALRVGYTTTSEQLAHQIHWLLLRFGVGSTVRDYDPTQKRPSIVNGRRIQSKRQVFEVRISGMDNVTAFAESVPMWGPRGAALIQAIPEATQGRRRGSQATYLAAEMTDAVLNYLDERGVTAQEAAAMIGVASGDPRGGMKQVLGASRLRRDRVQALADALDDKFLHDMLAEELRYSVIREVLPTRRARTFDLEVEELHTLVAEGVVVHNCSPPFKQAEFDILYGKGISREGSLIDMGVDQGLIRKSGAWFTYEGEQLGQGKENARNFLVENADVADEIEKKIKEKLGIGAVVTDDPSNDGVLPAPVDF
Mtb bLac sens: beta-lactam sensitization of Mtb H37Rv | M. tuberculosis H37Rv growth with meropenem, percent inhibition | inhibition, % at 25 µM | hit rate 0.27% among 330,000 | AID 434955;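 also: growth measured after seven days incubation then overnight dye step; 0% = bacteria only wells and 100% = bacteria with antibiotic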
GFP chromophore: counter-screen: blocks GFP chromophore formation; EC50, µM; hit rate 83% among 2,100; shares compounds with RecA intein inh; cell-free GFP chromophore formation, fluorescence
Starred values were filed as active, the others as inactive; . = not tested or not shown. Unless noted, no rule for the calls is given here.

SMILES | Rv3671c protease | GDH-TPI inh | FBA Mtb inh | UGM FP inh | RecA intein inh | Mtb bLac sens | others
C[C@@H]1CN([C@H](C)CO)C(=O)c2cc(Br)cnc2O[C@@H]1CN(C)Cc1ccc(-c2ccccc2)cc1 | . | -12.8 | 0.8 | . | . | .
S=C1Nc2ccccc2CS1 | . | 29.2 | -0.8 | . | . | .
COC(=O)c1sccc1NC(=O)Nc1ccc(F)cc1F | 1.3 | 7.3 | 2.2 | 0.1 | 2.7 | -5.5
CCNC(=O)c1ccccc1-c1nc(-c2ccccc2)no1 | 4.2 | -3.1 | 0.0 | 2.5 | 30.1* | 2.4 | GFP chromophore=>38
O=C(Cc1cccc(C(F)(F)F)c1)N1CCCC1 | -9.6 | 4.5 | 0.7 | 0.0 | -1.8 | -1.4
COc1ccc(Nc2nc(N)nc(CCl)n2)cc1 | -1.7 | -2.3 | 5.8 | 0.2 | 3.4 | 99.3
CCOc1cc(C(c2c(C)[nH][nH]c2=O)c2c(C)[nH][nH]c2=O)cc([N+](=O)[O-])c1O | -5.0 | 12.9 | -3.7 | -0.8 | 97.4* | 7.7 | GFP chromophore=0.452*
CC1=NN(c2ccccc2)C(=O)C1 | -151.3 | 4.3 | -2.6 | 1.5 | 89.1* | 3.7 | GFP chromophore=3.1*
O=C(COC(=O)/C=C/c1cccc(Br)c1)Nc1ccc(Cl)cn1 | . | 7.1 | -1.9 | . | . | .
C=CCOc1ccccc1CN(C(=O)CCl)c1ccc2c(c1)OCO2 | -1.7 | 1.9 | -1.9 | 0.1 | 80.6* | 95.7 | GFP chromophore=8.27*
Cn1c(SCC(=O)NC2CC2)nnc1-c1cccs1 | -0.3 | 1.7 | 1.2 | 1.0 | 0.6 | -24.9
N#CC1(C#N)CC(C=O)=C(N)C1(C#N)CC(=O)C12CC3CC(CC(C3)C1)C2 (stereo unspecified) | -15.0 | 14.0 | -3.8 | 1.1 | 41.1* | -5.9 | GFP chromophore=19.2*
COc1cc(C(=O)Nn2cnnc2)ccc1OC(F)F | -1.8 | -0.6 | 0.2 | 1.4 | -2.6 | -2.1
COc1ccc(-c2[nH]nc3c2C(c2ccoc2)C(C#N)=C(N)O3)cc1 (stereo unspecified) | -12.9 | 6.9 | -4.6 | 0.0 | 87.2* | -14.2 | GFP chromophore=4.66*
N#CC1=C(N)Oc2n[nH]c(-c3ccccc3)c2C1c1cccnc1 (stereo unspecified) | -10.2 | -0.9 | -4.6 | 0.6 | 80.5* | 5.8 | GFP chromophore=17.2*
N#C/C(=C/c1ccncc1)c1nc2ccccc2s1 | -13.9 | 7.3 | 1.9 | -2.5 | 73.6* | -3.1 | GFP chromophore=21.6*
O=C(C=Cc1ccco1)c1ccc([N+](=O)[O-])cc1 | . | 21.1 | -1.8 | . | . | .
N#Cc1cc([N+](=O)[O-])c(-n2nnc3ccccc32)c([N+](=O)[O-])c1 | -7.5 | 6.1 | -10.6 | 0.2 | 94.1* | 4.7 | GFP chromophore=>38
O=C(c1cccs1)[C@@H]1[C@@H]2C(=O)N(Cc3ccc4c(c3)OCO4)C(=O)[C@@H]2C2c3ccccc3C=CN21 (stereo partly specified) | -22.2 | . | . | 2.5 | 37.8* | 3.5 | GFP chromophore=4.24*
NC(N)=NN=C1CCC(c2ccccc2)CC1 (stereo unspecified) | 3.7 | 6.7 | 0.5 | -1.0 | 0.5 | -1.7
COc1ccc(C(=O)NCc2ccncc2)cc1S(=O)(=O)NCc1ccc(Cl)cc1 | 3.7 | -1.8 | -0.1 | -2.4 | . | -2.4
COc1ccc(CN2C(=O)C(CC(=O)NC3CCCCC3)CC(C(=O)N(C)C)=C2C)cc1 (stereo unspecified) | . | 0.5 | -0.9 | . | . | .
O=C(NC1CCCN(CCc2ccccc2)C1)C1CCCC1 (stereo unspecified) | 8.5 | 4.3 | -0.3 | -0.5 | -4.1 | -5.2
Cc1ccc(Sc2c([N+](=O)[O-])ncn2C)cc1 | 2.2 | 17.3 | 0.9 | -0.9 | 52.8* | -14.1 | GFP chromophore=>38
COc1ccc(/C=C(\NC(=O)c2ccc(OC)cc2)C(=O)Nc2ccccc2C(=O)O)cc1 | -3.0 | 30.9* | -4.6 | -0.6 | -1.9 | 5.6
COc1cc(/C=N/n2nnnc2N)ccc1OC(C)=O | . | 8.6 | 3.5 | 0.8 | -4.1 | -0.7
CCCn1c(=N)c(S(=O)(=O)c2ccccc2)cc2c(=O)n3cccc(C)c3nc21 | 1.9 | -7.0 | 2.0 | -0.2 | . | 4.4
COc1ccc(-c2oc3ccccc3c2C(=O)OCc2ccc([N+](=O)[O-])cc2)cc1 | -5.5 | 2.2 | 2.4 | 1.8 | 0.5 | 2.5
COC(=O)C1(C)COP(=O)(Nc2ccc(OC)cc2)OC1 (stereo unspecified) | . | . | -2.7 | . | . | .
C/C(CC(=O)Nc1ccccc1[N+](=O)[O-])=N\NC(=O)COc1ccccc1C | -3.1 | 8.9 | -1.1 | -0.7 | 69.4* | -6.9 | GFP chromophore=21.1*
